Measured values from PubChem BioAssay (Tox21).
Unmarked numbers belong to inactive results. Inconclusive results are not listed. Entries that show only a call come without a potency. Calls of active or inactive are those of the source. Unless noted, the call rests on the fitted dose curve; in most records, active means well fitted curve in the direction sought with a large enough effect in the repeat runs; inconclusive means weak or mixed curves; inactive means no such curve, though single readings can be large; an effect the other way counts as inactive or inconclusive.

What was measured:
[1] = qHTS assay to identify small molecule antagonists of the TGF-beta/Smad signaling pathway - cell viability counter screen (AID 1346824); further: nearly all actives have a fitted effect of over 50% in size
Outline: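 SBE-bla HEK 293T cells, incubated overnight, then compound plus 0.25 ng/mL TGF-beta1 (stock added) for 5 hr at 37 C. Viability was read in the same wells by CellTiter-Glo luminescence after 30 min at room temperature.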

[2] = qHTS assay to identify small molecule agonists of the TGF-beta/Smad signaling pathway - cell viability counter screen (AID 1346829); further: top concentration of the series differs between compounds; nearly all actives have a fitted effect of over 45% in size
Outline: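 Cytotoxicity counter screen: CellTiter-Glo luminescence (30 min, room temperature) measured in the SBE-bla HEK 293T reporter wells after 5 hr compound treatment at 37 C and the 2 hr substrate step.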

[3] = qHTS assay to identify small molecule agonists of the TGF-beta/Smad signaling pathway (AID 1346859; active means well fitted activation curve with a large enough effect in the signal ratio in the repeat runs, not every such curve was filed as active; the % refers to the signal ratio; further: series mostly up to about 77 µM)
Outline: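 Beta-lactamase reporter activity downstream of Smad binding elements was measured in stably transfected HEK 293T cells; compounds were incubated for 5 hr, substrate for 2 hr at room temperature.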

[4] = molecular target: Thyrotropin-releasing hormone receptor (Homo sapiens) (UniProt P34981); test: qHTS assay to identify small molecule agonists of the thyrotropin-releasing hormone receptor (TRHR) signaling pathway (AID 1346891; calls by dose curve;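 further: HEK293 cells expressing TRHR with calcium dye readout; series mostly up to about 58 µM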)
Outline: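 Overnight-plated (18 h, 37 °C, 5% CO2) TRHR-Hek293 cells; 2 h calcium dye at 37 °C; compound in DMSO; 3-min kinetic fluorescence read.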

[5] = Human pregnane X receptor (PXR) small molecule agonists, qHTS cell viability counter screen (AID 1346977); further: nearly all actives have a fitted effect of over 50% in size
Outline: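 After a 5hr pre-incubation, PXR-Luc HepG2 cells received compounds plus positive control in DMSO and were kept 24hr at 37C. Cell viability was quantified by fluorescence from CellTiter-Fluor added for the final hour.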

[6] = Caspase-3/7 induction in CHO-K1 cells by small molecules, qHTS cell viability counter screen (AID 1346979); further: nearly all actives have a fitted effect of over 35% in size
Outline: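 Multiplexed with Caspase-Glo 3/7 in CHO-K1 cells, this counter screen added CellTiter-Fluor after 16hr of compound exposure and recorded fluorescence 1hr later.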

[7] = Caspase-3/7 induction in CHO-K1 cells by small molecules, qHTS assay (AID 1346980); further: nearly all actives have a fitted effect of over 15% in size
Outline: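 Wild-type CHO-K1 cells exposed to compounds for 17hr at 37 C, 5% CO2. Caspase-3/7 activity then measured by Caspase-Glo 3/7 luminescence after 30min at room temperature.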

[8] = Caspase-3/7 induction in HepG2 cells by small molecules, qHTS cell viability counter screen (AID 1346981); further: series mostly up to about 92 µM; nearly all actives have a fitted effect of over 30% in size
Outline: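 Fluorescence read-out of live-cell protease activity (CellTiter-Fluor) after 1 hr with reagent. This was measured in the same wells as the caspase-3/7 luminescence, on HepG2 cells exposed to DMSO-dissolved compounds for 16 hr at 37 C.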

[9] = molecular target: Nuclear receptor subfamily 1 group I member 2 (Homo sapiens) (UniProt O75469); test: Human pregnane X receptor (PXR) small molecule agonists, qHTS assay (AID 1346982); further: nearly all actives have a fitted effect of over 35% in size
Outline: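 HepG2 PXR-Luc reporter line, 5% charcoal-stripped FBS; 5 hr pre-incubation, compound (DMSO) 24 hr at 37 C/5% CO2; ONE-Glo 30 min RT; luminescence read-out.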

[10] = molecular target: Nuclear receptor subfamily 1 group I member 2 (Homo sapiens) (UniProt O75469); test: CYP3A4 induction through human pregnane X receptor (PXR) by small molecules, qHTS assay (AID 1346984); further: nearly all actives have a fitted effect of over 40% in size
Outline: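 HepG2-derived DPX-2 line carrying PXR plus a CYP3A4-promoter luciferase reporter; cells plated 5 hr, compound-exposed 24 hr at 37C. CYP3A4 activity probed with 3uM (final) Luciferin-IPA for 3hr, then luciferase read after One-Glo.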

[11] = molecular target: Nuclear receptor subfamily 1 group I member 2 (Homo sapiens) (UniProt O75469); test: Human pregnane X receptor (PXR) activation by small molecules, qHTS assay (AID 1346985); further: nearly all actives have a fitted effect of over 40% in size
Outline: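 DPX-2 cells (HepG2 co-transfected with a PXR response element and a CYP3A4-promoter luciferase construct) were seeded at 2,000 per well, rested 5 hr at 37C, then exposed to DMSO-dissolved compounds for 24 hr. Activation was read as luciferase luminescence.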

[12] = molecular target: Cytochrome P450 2C19 (Homo sapiens) (UniProt P33261); test: Cytochrome P450 Family 2 Subfamily C Member 19 (CYP2C19) small molecule antagonists: luciferase reporter qHTS assay (AID 1671197); further: series mostly up to about 120 µM; nearly all actives have a fitted effect of over 65% in size
Outline: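 Luminescent readout of CYP2C19 activity: luciferin product detected 20 min after adding detection reagent. Before that, compound and enzyme-substrate mix preincubated 10 min at room temperature; NADPH-regenerating system started a 1 h, 37C reaction. Ketoconazole as positive control.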

[13] = molecular target: Cytochrome P450 2C9 (Homo sapiens) (UniProt P11712); test: Cytochrome P450 Family 2 Subfamily C Member 9 (CYP2C9) small molecule antagonists: luciferase reporter qHTS assay (AID 1671198); further: series mostly up to about 120 µM; nearly all actives have a fitted effect of over 50% in size
Outline: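 P450-Glo proluciferin substrate with CYP2C9 enzyme; 10 min RT preincubation, then NADPH regeneration 1 h at 37C; luciferin detection reagent 20 min RT, luminescence in relative luminescence units.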

[14] = molecular target: Voltage-gated inwardly rectifying potassium channel KCNH2 (Homo sapiens) (UniProt Q12809); test: Human Ether-a-go-go-Related Gene (hERG) channel small molecule antagonists: fluorescence cell-based qHTS assay (AID 1671200);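 further: hERG-expressing U2OS cells given a thallium stimulus after FluxOR II dye loading; series mostly up to about 77 µM; nearly all actives have a fitted effect of over 50% in size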
Outline: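 Cell line hERG-U2OS; dye FluxOR II, 1 h RT dark; Tl+ stimulus; ex 480/em 540 nm, read each second for 2 min.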

[15] = Caspase-3/7 induction in HepG2 cells by small molecules, qHTS assay (AID 1346978); further: nearly all actives have a fitted effect of over 15% in size
Outline: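 Wild-type HepG2 cells, 2,000/well, settled 5 hr at 37 C and 5% CO2, then compound-treated for 17 hr; caspase-3/7 activity read by luminescent Caspase-Glo 3/7 after 30 min at room temperature.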

[16] = molecular target: Cytochrome P450 2D6 (Homo sapiens) (UniProt P10635); test: Cytochrome P450 Family 2 Subfamily D Member 6 (CYP2D6) small molecule antagonists: luciferase reporter qHTS assay (AID 1671196)
Outline: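 Luminogenic proluciferin substrate, CYP2D6 enzyme; 10 min RT preincubation with compound, NADPH regeneration system added, 1 h RT. Stop/detection reagent, 20 min RT, luminescence read (RLU). Signal proportional to CYP activity.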

[17] = molecular target: Cytochrome P450 3A4 (Homo sapiens) (UniProt P08684); test: Cytochrome P450 Family 3 Subfamily A Member 4 (CYP3A4) small molecule antagonists: luciferase reporter qHTS assay (AID 1671201)
Outline: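 Room-temperature assay throughout: 10 min compound–enzyme/substrate preincubation, 1 h reaction after NADPH regeneration solution, 20 min detection. Luciferin formed from proluciferin substrate is quantified by luminescence.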

[18] = molecular target: Thyrotropin-releasing hormone receptor (Homo sapiens) (UniProt P34981); test: qHTS assay to identify small molecule antagonists of the thyrotropin-releasing hormone receptor (TRHR) signaling pathway (AID 1346877; active means well fitted inhibition curve with a large enough effect in the repeat runs, not every such curve was filed as active; further: series mostly up to about 51 µM)
Outline: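 HEK293/TRHR cells, 18 h, 37 °C; Ca2+ dye 2 h; cpd 5 min RT; TRH 1 nM final; fluorescence read 3 min, 1 s intervals; 15 concs, triplicate.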

[19] = molecular target: Nuclear receptor subfamily 1 group I member 2 (Rattus norvegicus) (UniProt Q9R1A7); test: Rat pregnane X receptor (rPXR) activation by small molecules, qHTS assay (AID 1346983); settings: rPXR luciferase reporter cells, One-Glo luminescence, 24 h; stronger effect = higher value; further: nearly all actives have a fitted effect of over 20% in size
Outline: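 Cell-based rPXR activation assay: rPXR cells, 2,000 per well, rested 5hr at 37 C, then exposed to compounds in DMSO for 24 hr at 37 C. Luciferase activity read by One-Glo luminescence after 30 min at room temperature.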

[20] = molecular target: Cytochrome P450 1A2 (Homo sapiens) (UniProt P05177); test: Cytochrome P450 Family 1 Subfamily A Member 2 (CYP1A2) small molecule antagonists: luciferase reporter qHTS assay (AID 1671199); further: nearly all actives have a fitted effect of over 50% in size; further: potency means the concentration at half of the fitted maximal effect
Outline: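 Luminescence readout (relative luminescence units) after luciferin detection reagent, 20 min RT. Preceded by 1 h room-temperature CYP1A2 reaction with NADPH regeneration solution following 10 min compound preincubation with enzyme and proluciferin substrate. Furafylline positive control.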

Chain of Cytochrome P450 2C9 (Homo sapiens) (P11712 whole entry, looked up): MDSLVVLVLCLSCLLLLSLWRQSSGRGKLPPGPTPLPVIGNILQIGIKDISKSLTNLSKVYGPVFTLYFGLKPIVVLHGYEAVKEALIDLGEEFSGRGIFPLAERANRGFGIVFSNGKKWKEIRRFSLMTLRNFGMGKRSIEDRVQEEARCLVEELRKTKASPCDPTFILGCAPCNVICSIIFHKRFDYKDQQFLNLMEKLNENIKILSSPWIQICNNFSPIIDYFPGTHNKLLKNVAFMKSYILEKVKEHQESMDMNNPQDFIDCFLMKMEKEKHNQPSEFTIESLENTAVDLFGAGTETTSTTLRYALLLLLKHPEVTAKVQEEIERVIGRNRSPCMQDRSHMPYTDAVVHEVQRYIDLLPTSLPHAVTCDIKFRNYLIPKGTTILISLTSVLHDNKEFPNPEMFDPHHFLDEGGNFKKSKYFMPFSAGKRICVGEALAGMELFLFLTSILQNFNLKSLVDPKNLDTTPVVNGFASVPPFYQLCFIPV
Chain of Cytochrome P450 2D6 (Homo sapiens) (P10635 whole entry, looked up): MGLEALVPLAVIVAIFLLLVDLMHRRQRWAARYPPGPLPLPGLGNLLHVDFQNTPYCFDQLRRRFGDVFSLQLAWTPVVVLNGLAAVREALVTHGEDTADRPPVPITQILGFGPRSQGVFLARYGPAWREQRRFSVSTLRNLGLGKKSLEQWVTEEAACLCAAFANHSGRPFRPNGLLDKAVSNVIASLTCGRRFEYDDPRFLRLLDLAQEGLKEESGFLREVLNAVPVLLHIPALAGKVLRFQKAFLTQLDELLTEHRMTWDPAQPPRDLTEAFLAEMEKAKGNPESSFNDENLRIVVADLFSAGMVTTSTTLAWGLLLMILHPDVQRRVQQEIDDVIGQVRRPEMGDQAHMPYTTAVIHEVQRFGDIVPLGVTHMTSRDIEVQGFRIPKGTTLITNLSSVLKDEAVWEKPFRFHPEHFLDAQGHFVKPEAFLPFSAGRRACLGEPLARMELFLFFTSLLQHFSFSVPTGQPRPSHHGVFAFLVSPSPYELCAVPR
Chain of Nuclear receptor subfamily 1 group I member 2 (Homo sapiens) (O75469 whole entry, looked up): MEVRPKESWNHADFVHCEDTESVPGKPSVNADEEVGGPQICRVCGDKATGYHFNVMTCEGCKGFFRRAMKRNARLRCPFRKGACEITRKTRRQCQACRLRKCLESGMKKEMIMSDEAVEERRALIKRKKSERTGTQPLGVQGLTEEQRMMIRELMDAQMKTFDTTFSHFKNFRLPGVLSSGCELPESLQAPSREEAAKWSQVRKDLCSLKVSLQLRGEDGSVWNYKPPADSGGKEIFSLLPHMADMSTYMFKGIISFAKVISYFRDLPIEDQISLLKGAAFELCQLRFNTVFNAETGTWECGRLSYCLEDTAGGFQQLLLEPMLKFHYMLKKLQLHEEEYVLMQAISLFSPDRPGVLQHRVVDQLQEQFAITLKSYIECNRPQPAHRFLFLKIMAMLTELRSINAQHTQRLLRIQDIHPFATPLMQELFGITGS
Chain of Cytochrome P450 1A2 (Homo sapiens) (P05177 whole entry, looked up): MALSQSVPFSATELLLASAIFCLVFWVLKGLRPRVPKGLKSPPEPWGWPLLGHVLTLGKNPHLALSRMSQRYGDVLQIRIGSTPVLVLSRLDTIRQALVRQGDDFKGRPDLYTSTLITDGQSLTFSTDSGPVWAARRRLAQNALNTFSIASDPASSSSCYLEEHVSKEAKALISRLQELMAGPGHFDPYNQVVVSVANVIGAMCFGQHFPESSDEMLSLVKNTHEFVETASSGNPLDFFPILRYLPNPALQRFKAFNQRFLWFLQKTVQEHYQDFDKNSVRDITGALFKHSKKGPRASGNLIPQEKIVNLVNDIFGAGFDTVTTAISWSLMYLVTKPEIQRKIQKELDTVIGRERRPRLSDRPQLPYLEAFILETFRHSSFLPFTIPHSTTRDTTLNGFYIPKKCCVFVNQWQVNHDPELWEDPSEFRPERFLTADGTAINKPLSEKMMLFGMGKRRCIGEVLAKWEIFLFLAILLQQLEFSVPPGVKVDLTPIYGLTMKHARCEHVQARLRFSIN
Chain of Cytochrome P450 2C19 (Homo sapiens) (P33261 whole entry, looked up): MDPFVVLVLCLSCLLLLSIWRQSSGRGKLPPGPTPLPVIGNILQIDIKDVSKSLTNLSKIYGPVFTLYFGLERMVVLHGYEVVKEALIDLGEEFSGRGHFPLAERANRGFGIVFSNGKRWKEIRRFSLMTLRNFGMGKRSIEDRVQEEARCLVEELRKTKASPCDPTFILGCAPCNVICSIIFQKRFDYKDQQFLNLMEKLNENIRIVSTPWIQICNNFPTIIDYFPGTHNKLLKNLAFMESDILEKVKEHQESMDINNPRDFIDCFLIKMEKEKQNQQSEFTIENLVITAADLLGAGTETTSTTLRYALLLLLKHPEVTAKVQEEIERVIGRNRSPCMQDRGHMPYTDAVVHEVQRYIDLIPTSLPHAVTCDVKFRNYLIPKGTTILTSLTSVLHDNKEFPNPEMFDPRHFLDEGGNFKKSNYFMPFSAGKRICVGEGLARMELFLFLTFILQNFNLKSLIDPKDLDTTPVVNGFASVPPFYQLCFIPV
Chain of Thyrotropin-releasing hormone receptor (Homo sapiens) (P34981 whole entry, looked up): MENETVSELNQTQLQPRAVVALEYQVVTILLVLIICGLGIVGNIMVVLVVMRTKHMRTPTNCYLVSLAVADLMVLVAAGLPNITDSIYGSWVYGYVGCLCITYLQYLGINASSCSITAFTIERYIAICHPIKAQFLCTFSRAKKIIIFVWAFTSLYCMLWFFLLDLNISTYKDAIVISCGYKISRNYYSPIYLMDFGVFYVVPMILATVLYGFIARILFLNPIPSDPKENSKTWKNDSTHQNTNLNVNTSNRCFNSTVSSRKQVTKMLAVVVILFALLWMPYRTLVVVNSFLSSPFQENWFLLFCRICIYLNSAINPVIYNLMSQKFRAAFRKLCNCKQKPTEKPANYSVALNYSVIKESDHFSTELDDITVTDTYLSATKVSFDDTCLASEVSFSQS
Chain of Voltage-gated inwardly rectifying potassium channel KCNH2 (Homo sapiens) (Q12809 whole entry, looked up): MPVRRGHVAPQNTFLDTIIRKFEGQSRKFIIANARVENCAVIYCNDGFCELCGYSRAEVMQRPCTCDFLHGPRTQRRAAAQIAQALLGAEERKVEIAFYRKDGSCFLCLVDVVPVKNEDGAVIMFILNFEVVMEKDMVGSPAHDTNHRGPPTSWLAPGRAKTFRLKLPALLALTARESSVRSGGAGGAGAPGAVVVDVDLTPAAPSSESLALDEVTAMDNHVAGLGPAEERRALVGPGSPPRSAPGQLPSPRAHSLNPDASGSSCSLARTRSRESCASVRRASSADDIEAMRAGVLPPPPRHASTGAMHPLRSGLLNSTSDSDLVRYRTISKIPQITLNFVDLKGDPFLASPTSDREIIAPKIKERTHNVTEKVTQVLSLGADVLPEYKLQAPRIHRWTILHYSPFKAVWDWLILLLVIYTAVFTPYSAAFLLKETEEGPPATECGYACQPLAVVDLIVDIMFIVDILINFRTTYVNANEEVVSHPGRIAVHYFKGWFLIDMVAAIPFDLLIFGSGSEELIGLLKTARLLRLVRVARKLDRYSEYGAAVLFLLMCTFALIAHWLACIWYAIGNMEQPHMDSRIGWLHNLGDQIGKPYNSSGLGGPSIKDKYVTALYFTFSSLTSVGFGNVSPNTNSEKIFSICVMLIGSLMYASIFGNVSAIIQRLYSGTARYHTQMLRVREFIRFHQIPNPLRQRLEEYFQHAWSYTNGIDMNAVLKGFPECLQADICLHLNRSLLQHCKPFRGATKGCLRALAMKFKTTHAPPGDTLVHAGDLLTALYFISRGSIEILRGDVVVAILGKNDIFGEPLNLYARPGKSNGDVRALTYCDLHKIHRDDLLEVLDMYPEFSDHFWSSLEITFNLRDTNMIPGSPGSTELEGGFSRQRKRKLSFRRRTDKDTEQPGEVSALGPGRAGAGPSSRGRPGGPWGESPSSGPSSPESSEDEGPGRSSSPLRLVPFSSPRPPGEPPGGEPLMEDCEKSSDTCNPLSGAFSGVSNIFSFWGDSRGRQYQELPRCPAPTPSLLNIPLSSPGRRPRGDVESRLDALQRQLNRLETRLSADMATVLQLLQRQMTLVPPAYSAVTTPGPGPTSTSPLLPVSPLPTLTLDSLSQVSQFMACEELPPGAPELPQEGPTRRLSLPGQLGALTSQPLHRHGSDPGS
Chain of Cytochrome P450 3A4 (Homo sapiens) (P08684 whole entry, looked up): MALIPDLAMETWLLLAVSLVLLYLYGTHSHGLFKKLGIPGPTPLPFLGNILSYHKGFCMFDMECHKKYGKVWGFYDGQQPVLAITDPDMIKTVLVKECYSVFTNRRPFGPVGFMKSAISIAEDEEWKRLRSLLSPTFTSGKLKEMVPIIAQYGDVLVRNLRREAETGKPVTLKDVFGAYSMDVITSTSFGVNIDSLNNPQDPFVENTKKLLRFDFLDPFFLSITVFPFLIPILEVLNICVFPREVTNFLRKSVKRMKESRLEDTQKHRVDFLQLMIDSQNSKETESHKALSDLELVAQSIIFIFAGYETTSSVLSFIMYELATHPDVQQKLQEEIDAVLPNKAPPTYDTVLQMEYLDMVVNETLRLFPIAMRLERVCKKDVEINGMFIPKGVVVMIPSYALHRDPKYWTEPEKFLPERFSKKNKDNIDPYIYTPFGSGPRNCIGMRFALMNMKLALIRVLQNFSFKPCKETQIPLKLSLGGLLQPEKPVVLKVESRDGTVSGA
Chain of Nuclear receptor subfamily 1 group I member 2 (Rattus norvegicus) (Q9R1A7 whole entry, looked up): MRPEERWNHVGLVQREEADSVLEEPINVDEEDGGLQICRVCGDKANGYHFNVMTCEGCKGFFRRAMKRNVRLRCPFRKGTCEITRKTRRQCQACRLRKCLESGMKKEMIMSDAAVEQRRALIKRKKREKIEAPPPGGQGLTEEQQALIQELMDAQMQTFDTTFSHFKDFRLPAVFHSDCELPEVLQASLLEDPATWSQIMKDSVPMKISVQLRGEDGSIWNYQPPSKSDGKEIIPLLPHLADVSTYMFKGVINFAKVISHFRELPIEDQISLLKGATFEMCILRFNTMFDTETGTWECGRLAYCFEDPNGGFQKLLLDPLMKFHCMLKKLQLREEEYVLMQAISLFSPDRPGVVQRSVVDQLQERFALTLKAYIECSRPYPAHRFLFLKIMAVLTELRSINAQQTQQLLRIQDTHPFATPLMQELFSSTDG

## COc1ccc2c(c1)c1c3n2CCN(C)C3=NCC1
[1]
  outcome: inactive
[2]
  outcome: inactive
[3]
  outcome: inactive
[4]
  outcome: inactive
[5]
  outcome: inactive
[6]
  Potency: inactive
[7]
  outcome: inactive
[8]
  outcome: inactive
[9]
  Potency: inactive
[10]
  Potency: inactive
[11]
  Potency: inactive
[12]
  Potency: inactive
[13]
  Potency: inactive
[14]
  Potency: inactive

## C[C@H]1[C@@H](c2ccccc2)NC(=O)N1C
[1]
  outcome: inactive
[2]
  outcome: inactive
[3]
  outcome: inactive
[5]
  outcome: inactive
[15]
  outcome: inactive
[6]
  Potency: inactive
[7]
  outcome: inactive
[9]
  Potency: inactive
[16]
  Potency: inactive
[13]
  Potency: inactive
[14]
  Potency: inactive
[17]
  Potency: inactive

## CC1CCc2c(N3CCC(O)CC3)c(F)cc3c(=O)c(C(=O)O)cn1c23 (stereo not given)
[1]
  outcome: inactive
[2]
  outcome: inactive
[18]
  outcome: inactive
[4]
  outcome: inactive
[5]
  outcome: inactive
[15]
  outcome: inactive
[6]
  Potency: inactive
[7]
  outcome: inactive
[8]
  outcome: inactive
[9]
  Potency: inactive
[19]
  max activation: -2.67%
[10]
  Potency: inactive
[11]
  Potency: inactive
[16]
  Potency: inactive
[20]
  Potency: inactive
[14]
  Potency: inactive

## CCC(C)OC(C)CC (stereo not given)
[1]
  outcome: inactive
[2]
  outcome: inactive
[3]
  outcome: inactive
[5]
  outcome: inactive
[6]
  Potency: inactive
[7]
  outcome: inactive
[8]
  outcome: inactive
[9]
  Potency: inactive
[12]
  Potency: inactive
[13]
  Potency: inactive
[20]
  Potency: inactive
[14]
  Potency: inactive
[17]
  Potency: inactive

## CCOCCOCC
[1]
  outcome: inactive
[2]
  outcome: inactive
[3]
  outcome: inactive
[5]
  outcome: inactive
[6]
  Potency: inactive
[7]
  outcome: inactive
[8]
  outcome: inactive
[9]
  Potency: inactive
[12]
  Potency: inactive
[13]
  Potency: inactive
[14]
  Potency: inactive
[17]
  Potency: inactive

## C=C(C)C1CC=C(C)C(=O)C1 (stereo not given)
[1]
  outcome: inactive
[2]
  outcome: inactive
[3]
  outcome: inactive
[5]
  outcome: inactive
[15]
  outcome: inactive
[6]
  Potency: inactive
[7]
  outcome: inactive
[8]
  outcome: inactive
[9]
  Potency: inactive
[12]
  Potency: inactive
[13]
  Potency: inactive
[20]
  Potency: inactive
[17]
  Potency: inactive

## CO[C@@]1(NC(=O)Cc2cccs2)C(=O)N2C(C(=O)O)=C(COC(N)=O)CS[C@@H]21
[1]
  outcome: inactive
[2]
  outcome: inactive
[18]
  outcome: inactive
[4]
  outcome: inactive
[5]
  outcome: inactive
[15]
  outcome: inactive
[6]
  Potency: inactive
[7]
  outcome: inactive
[8]
  outcome: inactive
[9]
  Potency: inactive
[16]
  Potency: inactive
[12]
  Potency: inactive
[13]
  Potency: inactive
[20]
  Potency: inactive
[14]
  Potency: inactive
[17]
  Potency: inactive

## CNCCS(=O)(=O)O
[1]
  outcome: inactive
[2]
  outcome: inactive
[3]
  outcome: inactive
[5]
  outcome: inactive
[15]
  outcome: inactive
[6]
  Potency: inactive
[7]
  outcome: inactive
[8]
  outcome: inactive
[12]
  Potency: inactive
[13]
  Potency: inactive
[20]
  Potency: 35.9 µM (active)

## CC(C)(CO)C(O)C(=O)NCCCO (stereo not given)
[1]
  outcome: inactive
[2]
  outcome: inactive
[3]
  outcome: inactive
[5]
  outcome: inactive
[15]
  outcome: inactive
[6]
  Potency: inactive
[7]
  outcome: inactive
[9]
  Potency: inactive
[16]
  Potency: inactive
[12]
  Potency: inactive
[13]
  Potency: inactive
[14]
  Potency: inactive
[17]
  Potency: inactive
